Results taken from PubChem BioAssay (EPA / NIEHS).
Where “and” joins values, the source holds several entries; their conditions need not be identical. Equal entries are not always repeated. A structure can be active in one record and inactive in another. Calls of active or inactive are those of the source. Rule for the calls: active = hit-call score of the fitted dose curve at least 0.9, where 1 is the maximum; inactive = score below 0.9.

read-out: Urokinase-type plasminogen activator receptor (uPAR), PLAUR (gene 5329); experiment: BSK_4H_uPAR: BioMAP Diversity Plus: 4H Assay for Urokinase-type plasminogen activator receptor (uPAR) Biomarker Activity (AID 2283030); details: primary human endothelial cells (HUVEC); actives raise or lower the signal
Experimental: BSK_4H is a cell-based, multiplexed-readout assay that uses umbilical vein endothelium, a human vascular primary cell, with measurements taken at 24 hours after chemical dosing in a 96-well plate.BSK_4HAR is an assay component measured in the BSK_4H assay. It measures uPAR antibody related to regulation of gene expression using ELISA technology.Data from the assay component BSK_4HAR was analyzed into 1 assay endpoint. This assay endpoint, BSK_4HAR, was analyzed with bidirectional fitting relative to DMSO as the negative control and baseline of activity. Using a type of binding reporter, gain or loss-of-signal activity can be used to understand changes in the signaling as they relate to the gene PLAUR. Furthermore, this assay endpoint can be referred to as a primary readout, because this assay has produced multiple assay endpoints where this one serves a signaling function. To generalize the intended target to other relatable targets, this assay endpoint is annotated to the cytokine intended target family, where the subfamily is plasmogen activator.
The levels of cell surface (or secreted, indicated by the prefix "s") biomarker endpoints were measured by ELISA. Overt cytotoxicity to cells in confluent adherent cultures (all systems other than the BT system) was assessed by measuring total protein levels using sulforhodamine B (SRB) staining in parallel cultures at the time of biomarker measurements, indicated as SRB endpoints. For proliferation assays for adherent cell types, individual cell types are cultured at sub-confluence and relative cell numbers quantified by SRB staining at time points optimized for each system (48 h: 3C and CASM3C systems; 72 h: BT and HDF3CGF systems; 96 h: SAg system). SRB was performed by staining cells with 0.1% SRB after fixation with 10% TCA and reading wells at 560 nm.Viability and proliferation of PBMC (T cells) was quantified by Alamar Blue reduction for the SAg and BT systems. For PBMC viability (referred to as PBMC Cytotoxicity within the assay endpoint names), cells were plated (75,000/well in a 96-well plate) and then chemical samples added for 1 h before addition of activators, SEB and TSST-1 (20 ng/mL final concentration each). Cells were incubated for 90 h. Then, Alamar Blue (20 uL/well) (Invitrogen, Cat DAL1100) was added for 6 h, and the plates were read with a fluorescence microplate reader at 546/580 nm (excitation/emission). For PBMC proliferation, cells were plated and activated as above but incubated for only 16 h prior to addition of Alamar Blue. Plates were read after 6 h.

Compound	AC50	outcome
Cc1ccc(-c2c(Cl)nc(C#N)n2S(=O)(=O)N(C)C)cc1	14.7 µM (active)	
Cc1cc(Cl)ccc1OCC(=O)O		inactive
CC1=C(C(=O)Nc2ccccc2)SCCO1		inactive
C=CCC1=C(C)C(OC(=O)C2C(C=C(C)C)C2(C)C)CC1=O (stereo not given)	38.4 µM (active) and 32.8 µM (active)	inactive
CC(Oc1ccc(Cl)cc1Cl)C(=O)O (stereo not given)		inactive
CCCCNC(=O)n1c(NC(=O)OC)nc2ccccc21	9.62 µM (active)	
CCCN(CCC)c1c([N+](=O)[O-])cc(S(N)(=O)=O)cc1[N+](=O)[O-]	33 µM (active) [middle of 4 runs]	
CCCCNC(=O)OCC#CI	27.9 µM (active) and 25.8 µM (active)	
COC(=O)N(OC)c1ccccc1COc1ccn(-c2ccc(Cl)cc2)n1	20 µM (active)	
CCOc1cc(Oc2ccc(C(F)(F)F)cc2Cl)ccc1[N+](=O)[O-]		inactive
CON(C)C(=O)Nc1ccc(Cl)c(Cl)c1		inactive
CNC(=O)ON=CC(C)(C)SC		inactive
CCOC(=O)CC(SP(=S)(OC)OC)C(=O)OCC (stereo not given)		inactive
CCCCC(CC)COC(=O)c1ccccc1C(=O)OCC(CC)CCCC (stereo not given)		inactive
CCNc1nc(Cl)nc(NCC)n1		inactive
C#CCOS(=O)OC1CCCCC1Oc1ccc(C(C)(C)C)cc1 (stereo not given)	20 µM (active)	
O=C(O)COc1nc(Cl)c(Cl)cc1Cl		inactive
CCOP(=S)(OCC)SCn1c(=O)oc2cc(Cl)ccc21		inactive
COC(=O)C=C(C)OP(=O)(OC)OC		inactive

Compound	AC50	outcome
CC1COC(Cn2cncn2)(c2ccc(Oc3ccc(Cl)cc3)cc2Cl)O1 (stereo not given)	24.3 µM (active)	
CCOC(=O)C(Cl)Cc1cc(-n2nc(C)n(C(F)F)c2=O)c(F)cc1Cl (stereo not given)		inactive
O=C(O)c1nc(Cl)ccc1Cl		inactive
COc1nc(NC(C)C)nc(NC(C)C)n1		inactive
N#Cc1nn(-c2c(Cl)cc(C(F)(F)F)cc2Cl)c(N)c1S(=O)C(F)(F)F (stereo not given)	23.2 µM (active)	
OC(c1ccc(Cl)cc1)(c1cncnc1)c1ccccc1Cl (stereo not given)	18.3 µM (active)	
CO/C=C(/C(=O)OC)c1ccccc1Oc1cc(Oc2ccccc2C#N)ncn1	30.4 µM (active) and 30.6 µM (active) and 30.8 µM (active)	inactive
COC(=O)c1ccccc1C(=O)OC		inactive
CC(C)(C)c1ccc(CSc2cnn(C(C)(C)C)c(=O)c2Cl)cc1		inactive
COP(=S)(OC)Oc1nc(Cl)c(Cl)cc1Cl		inactive
CC(C)Oc1cc(-n2nc(C(C)(C)C)oc2=O)c(Cl)cc1Cl		inactive
COC(=O)C(C)Oc1ccc(Oc2ccc(Cl)cc2Cl)cc1 (stereo not given)		inactive
CCCCOC(=O)c1ccccc1C(=O)OCCCC		inactive
N#CC(CCc1ccc(Cl)cc1)(Cn1cncn1)c1ccccc1 (stereo not given)		inactive
O=C(Nc1ccccc1)Nc1ccnc(Cl)c1		inactive
CCc1nn(C)c(C(=O)NCc2ccc(C(C)(C)C)cc2)c1Cl	33 µM (active)	
CCCC1COC(Cn2cncn2)(c2ccc(Cl)cc2Cl)O1 (stereo not given)		inactive
CN(C)C(=S)SSC(=S)N(C)C	26.3 µM (active)	
N#Cc1cc(Br)c(O)c(Br)c1	16.9 µM (active)	
